According to PubChem BioAssay:
Calls of active or inactive are those of the source. Unless noted, no rule for the calls is given here.

Assays:
[1] = compound effects on lung adenocarcinoma cell viability – A549, calcein-AM fluorescence, 48 h, basal, profiling panel (AID 1162); settings: higher = more signal; also: test concentration not given here
[2] = compound effects on differentiated 3T3-L1 adipocyte viability – cell-based, 3T3-L1 adipocytes, calcein-AM fluorescence, 48 h, basal, profiling panel (AID 1163); settings: 3T3-L1 adipocytes viability, higher = more signal; also: test concentration not given here
[3] = compound effects on hepatocellular carcinoma cell viability – HepG2, calcein-AM fluorescence, 48 h, basal, profiling panel (AID 1164); settings: higher = more signal; also: test concentration not given here
[4] = compound effects on multiple myeloma cell viability – MM1S, calcein-AM fluorescence, 48 h, basal, profiling panel (AID 1165); settings: higher = more signal;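 also: viability of MM1S multiple myeloma cells under basal unstimulated conditions; test concentration not given here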
[5] = calcein-AM signal in unstimulated myeloma cells – cell-based, calcein-AM fluorescence, 48 h, PK04 Diversity Set, profiling panel (AID 1166); settings: RPMI8226 myeloma viability, higher = more signal;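 also: cells grown under basal conditions without added stimulus; test concentration not given here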
[6] = JC-1 mitochondrial signal, unstimulated HepG2 cells – cell-based, JC-1 fluorescence, 24 h, 100 nL compound, profiling panel (AID 1167); settings: HepG2 mitochondrial potential, higher = more signal; also: test concentration not given here
[7] = JC-1 mitochondrial signal, unstimulated adipocytes – cell-based, JC-1 fluorescence, 3T3-L1 adipocytes, 24 h, 100 nL compound, profiling panel (AID 1168); settings: JC-1 mitochondrial fluorescence, higher = more signal, called active from +8 up or from −8 down; also: test concentration not given here
[8] = JC-1 mitochondrial signal, unstimulated myeloma cells – cell-based, JC-1 fluorescence, RPMI8226, 24 h, 100 nL compound, profiling panel (AID 1169); settings: JC-1 mitochondrial potential fluorescence, higher = more signal; also: test concentration not given here
[9] = JC-1 mitochondrial signal, unstimulated MM1S myeloma – cell-based, JC-1 fluorescence, 24 h, 100 nL compound, profiling panel (AID 1170); settings: MM1S mitochondrial potential, higher = more signal; also: test concentration not given here
[10] = resazurin metabolic signal in A549 cells – cell-based, resazurin fluorescence, 24 h, PK04 Diversity Set, profiling panel (AID 1171); settings: A549 viability, higher = more signal, called active from +8 up or from −8 down; also: test concentration not given here
[11] = resazurin metabolic signal in HepG2 cells – cell-based, resazurin fluorescence, 24 h, PK04 Diversity Set, profiling panel (AID 1172); settings: HepG2 viability, higher = more signal; also: test concentration not given here
[12] = budding yeast growth changes without added modifier – OD600, strain BY4716, 24 h, basal condition, primary screen (AID 1173); settings: S. cerevisiae BY4716 growth, OD600, 24 h; higher = more signal, called active from +8 up or from −8 down
[13] = viability profiling in MM1S myeloma cells – cell-based, resazurin fluorescence, basal, 24 h, PK04 Diversity Set, profiling panel (AID 1174); settings: higher = more signal, called active from +8 up or from −8 down; also: test concentration not given here
[14] = target: Dihydroorotate dehydrogenase (quinone), mitochondrial (Plasmodium falciparum (isolate 3D7)) (UniProt Q08210); experiment: inhibition of P. falciparum DHODH – biochemical, C-terminal His tag, absorbance 600 nm, primary screen (AID 1175); settings: PfDHODH enzyme, DCIP absorbance 600 nm; higher = more signal, called active from +8 up or from −8 down;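 also: recombinant parasite enzyme with a five histidine tag at its C terminus; test concentration not given here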
Dihydroorotate dehydrogenase (quinone), mitochondrial (Plasmodium falciparum (isolate 3D7)), sequence (Q08210 whole entry, looked up): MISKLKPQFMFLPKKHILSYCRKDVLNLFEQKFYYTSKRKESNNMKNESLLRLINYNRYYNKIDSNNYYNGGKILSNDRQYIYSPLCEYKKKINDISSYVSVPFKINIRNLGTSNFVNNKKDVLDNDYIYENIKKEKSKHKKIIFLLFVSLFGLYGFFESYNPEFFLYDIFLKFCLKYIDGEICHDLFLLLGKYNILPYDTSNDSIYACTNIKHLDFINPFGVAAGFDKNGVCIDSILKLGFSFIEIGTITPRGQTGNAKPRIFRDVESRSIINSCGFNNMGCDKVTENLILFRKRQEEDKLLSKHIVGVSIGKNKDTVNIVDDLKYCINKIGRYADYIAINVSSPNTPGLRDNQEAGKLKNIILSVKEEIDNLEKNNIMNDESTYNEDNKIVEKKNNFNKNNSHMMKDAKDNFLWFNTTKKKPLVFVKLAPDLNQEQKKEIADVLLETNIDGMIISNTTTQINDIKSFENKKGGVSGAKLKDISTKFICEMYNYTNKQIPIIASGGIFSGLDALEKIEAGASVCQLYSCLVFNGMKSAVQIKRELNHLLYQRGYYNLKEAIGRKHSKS

[15] = inhibition of PAO1 biofilm formation – strain PAO1, LB-PBS medium, absorbance 600 nm, primary screen (AID 1176); also: test concentration not given here; settings: P. aeruginosa PAO1 growth/biofilm, A600, 12 h; higher = more signal
[16] = growth modulation of vineyard yeast isolate – strain RM11-1a, OD600, basal, 24 h, primary screen (AID 1177);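 also: cultures grown under basal conditions with no added stressor; test concentration not given here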; settings: S. cerevisiae RM11-1a growth, OD600, 24 h; higher = more signal, called active from +8 up or from −8 down
[17] = growth of efflux-deficient E. coli DRC39 – strain DRC39, OD650, 24 h, E. coli filamentation inducers, primary screen (AID 1178);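 also: growth measured as culture turbidity by optical density at 650 nm; test concentration not given here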; settings: E. coli DRC39 acrAB, higher = more signal, called active from +8 up or from −8 down
[18] = growth of efflux-deficient E. coli DRC39 – strain DRC39, OD650, 48 h, E. coli filamentation inducers, primary screen (AID 1179);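 also: screen aims at cell division blockers that make cells filament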; settings: E. coli DRC39 delta-acrAB growth, higher = more signal, called active from +8 up or from −8 down
[19] = viability profiling in RPMI8226 myeloma cells – cell-based, resazurin fluorescence, basal, 24 h, PK04 Diversity Set, profiling panel (AID 1180); settings: higher = more signal;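 also: RPMI8826 multiple myeloma cell line at 5000 cells per well; test concentration not given here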
[20] = target: E3 ubiquitin-protein ligase XIAP (Homo sapiens) (UniProt P98170); experiment: small molecules binding XIAP protein – biophysical, small-molecule microarray, fluorescence 635 nm, primary screen (AID 1181); settings: higher = more signal;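 also: score merges 667 nm emission and signal to noise over triplicate slides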
E3 ubiquitin-protein ligase XIAP (Homo sapiens), sequence (P98170 whole entry, looked up): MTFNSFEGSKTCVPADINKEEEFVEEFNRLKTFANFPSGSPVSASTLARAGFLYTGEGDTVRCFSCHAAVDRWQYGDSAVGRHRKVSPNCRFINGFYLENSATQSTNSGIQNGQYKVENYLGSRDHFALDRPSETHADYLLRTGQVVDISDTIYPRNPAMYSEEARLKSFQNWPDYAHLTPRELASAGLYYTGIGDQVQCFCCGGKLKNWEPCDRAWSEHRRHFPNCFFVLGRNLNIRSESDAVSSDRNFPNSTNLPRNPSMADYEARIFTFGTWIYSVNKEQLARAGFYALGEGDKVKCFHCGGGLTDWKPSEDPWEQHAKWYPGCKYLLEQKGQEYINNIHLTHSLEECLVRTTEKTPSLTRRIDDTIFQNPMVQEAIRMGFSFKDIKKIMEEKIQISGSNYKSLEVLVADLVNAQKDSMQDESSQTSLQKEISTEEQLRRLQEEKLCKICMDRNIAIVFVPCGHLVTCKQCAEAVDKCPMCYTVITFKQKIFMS

COCC(=C=CC[C@H](O)c1ccccc1OCCO)C[C@H](O)COCc1ccccc1
z-score [1]: 0.428
z-score [2]: 0.152
z-score [3]: 0.024
z-score [4]: -2.02
z-score [5]: -0.311
z-score [6]: 1.37
z-score [7]: -0.437 (inactive)
z-score [8]: -0.138
z-score [9]: -0.382
z-score [10]: 0.857 (inactive)
z-score [11]: 0.0129
z-score [12]: -2.91 (inactive)
z-score [13]: 0.442 (inactive)
composite z-score [14]: -2.21 (inactive)
z-score [15]: -0.566 (inactive)
z-score [16]: -0.482 (inactive)
z-score [17]: -0.348 (inactive)
z-score [18]: -0.456 (inactive)
z-score [19]: 0.623
composite z-score [20]: 0.151

CC(C)C(O)C1C=CC2C(=O)NC(=O)C2N1Nc1ccccn1 (stereo not given)
z-score [1]: -0.188
z-score [2]: 0.258
z-score [3]: 0.0775
z-score [4]: 0.253
z-score [5]: 0.11
z-score [6]: 0.119
z-score [7]: -1.28 (inactive)
z-score [8]: 0.231
z-score [9]: -0.0451
z-score [10]: -1.05 (inactive)
z-score [11]: -0.984
z-score [12]: 0.754 (inactive)
z-score [13]: -1.69 (inactive)
composite z-score [14]: 0.48 (inactive)
z-score [15]: 0.612 (inactive)
z-score [16]: 0.696 (inactive)
z-score [17]: -1.03 (inactive)
z-score [18]: 0.125 (inactive)
z-score [19]: -1.23
composite z-score [20]: 0.106

COc1ccc([Si](C)(C)[C@H]2[C@H](CC(=O)N3Cc4ccccc4C[C@H]3CO)O[C@@]3(C(=O)N(c4ccccc4)c4ccccc43)[C@@H]2C)cc1
z-score [1]: -0.782
z-score [2]: 0.898
z-score [3]: -0.755
z-score [4]: -2.67
z-score [5]: -4.49
z-score [6]: 0.959
z-score [7]: -0.652 (inactive)
z-score [8]: -1.1
z-score [9]: -0.81
z-score [10]: 0.698 (inactive)
z-score [11]: 0.635
z-score [12]: -1.89 (inactive)
z-score [13]: -2.45 (inactive)
composite z-score [14]: -1.05 (inactive)
z-score [15]: 0.0943 (inactive)
z-score [16]: 0.578 (inactive)
z-score [17]: 0.346 (inactive)
z-score [18]: -0.288 (inactive)
z-score [19]: -2.1
composite z-score [20]: -0.209

[N-]=[N+]=Nc1ccccc1[C@H]1OC(c2ccc(OCCCO)cc2)=N[C@@]1(Cc1ccccc1)C(=O)NCC(O)CO (stereo not given in full)
z-score [1]: -0.761
z-score [2]: 0.405
z-score [3]: -0.629
z-score [4]: -1.5
z-score [5]: -2.2
z-score [6]: 0.854
z-score [7]: 0.291 (inactive)
z-score [8]: -0.925
z-score [9]: -1
z-score [10]: -0.949 (inactive)
z-score [11]: 1.21
z-score [12]: -1.65 (inactive)
z-score [13]: -1.21 (inactive)
composite z-score [14]: -0.0513 (inactive)
z-score [15]: -1.08 (inactive)
z-score [16]: 0.972 (inactive)
z-score [17]: 0.413 (inactive)
z-score [18]: 0.318 (inactive)
z-score [19]: -1.28
composite z-score [20]: 0.0487

CC(C)N1C(=O)c2ccccc2[C@](C)(C(=O)NCC(F)(F)F)[C@@H]1c1ccc(CO)cc1
z-score [1]: 0.508
z-score [2]: 1.33
z-score [3]: 1.01
z-score [4]: 0.0226
z-score [5]: 0.177
z-score [6]: 0.686
z-score [7]: -0.0819 (inactive)
z-score [8]: 0.261
z-score [9]: 1.38
z-score [10]: 0.87 (inactive)
z-score [11]: -0.116
z-score [12]: -1.3 (inactive)
z-score [13]: 0.117 (inactive)
composite z-score [14]: -0.172 (inactive)
z-score [15]: -0.618 (inactive)
z-score [16]: -0.613 (inactive)
z-score [17]: 0.558 (inactive)
z-score [18]: -0.0513 (inactive)
z-score [19]: 1.45
composite z-score [20]: -0.0195

C=CCOC(=O)[C@@H]1[C@H]2C(=O)O[C@H](c3ccccc3)[C@H](c3ccccc3)N2[C@H](c2ccc(OCCOC(=O)[C@H]3C[C@H]4C(=O)N5CCC[C@H]5C(=O)N4[C@H]3c3cccc(OCCO)c3)cc2)[C@@]12C(=O)Nc1ccc(I)cc12
z-score [1]: -0.302
z-score [2]: -0.506
z-score [3]: -0.28
z-score [4]: 0.328
z-score [5]: -0.0082
z-score [6]: -2.08
z-score [7]: 0.667 (inactive)
z-score [8]: -0.16
z-score [9]: -0.998
z-score [10]: 0.0981 (inactive)
z-score [11]: 0.0829
z-score [12]: 2.04 (inactive)
z-score [13]: -0.273 (inactive)
composite z-score [14]: 0.0219 (inactive)
z-score [15]: 3.81 (inactive)
z-score [16]: 1.89 (inactive)
z-score [17]: -0.0055 (inactive)
z-score [18]: -0.365 (inactive)
z-score [19]: -0.166
composite z-score [20]: 0.0003

CC(C)NC(=O)[C@@]1(C)c2ccccc2C(=O)N(Cc2ccccc2)[C@H]1c1ccc(CO)cc1
z-score [1]: 0.389
z-score [2]: 0.714
z-score [3]: 1.41
z-score [4]: 0.579
z-score [5]: 0.38
z-score [6]: 2.88
z-score [7]: 1.49 (inactive)
z-score [8]: -0.197
z-score [9]: 1.02
z-score [10]: -0.268 (inactive)
z-score [11]: 0.107
z-score [12]: -0.177 (inactive)
z-score [13]: 0.782 (inactive)
composite z-score [14]: -1.48 (inactive)
z-score [15]: 0.5 (inactive)
z-score [16]: -1.29 (inactive)
z-score [17]: 0.4 (inactive)
z-score [18]: 0.988 (inactive)
z-score [19]: 0.453
composite z-score [20]: -0.287

COC(=O)[C@@]1(Cc2ccc(F)cc2)[C@H]2c3cc(C(=O)N4CCCC4)n(Cc4ccccn4)c3C[C@H]2CN1C(=O)c1ccccc1
z-score [1]: -0.94
z-score [2]: -0.0559
z-score [3]: -0.347
z-score [4]: -0.333
z-score [5]: -2
z-score [6]: 1.51
z-score [7]: -0.474 (inactive)
z-score [8]: -0.116
z-score [9]: -1.65
z-score [10]: -1.75 (inactive)
z-score [11]: -1.52
z-score [12]: 1.32 (inactive)
z-score [13]: -2.15 (inactive)
composite z-score [14]: 0.29 (inactive)
z-score [15]: 1.03 (inactive)
z-score [16]: 0.938 (inactive)
z-score [17]: -0.81 (inactive)
z-score [18]: -0.962 (inactive)
z-score [19]: -2.45
composite z-score [20]: 0.0945

CN(C)CCCNC(=O)[C@@]1(C)c2ccccc2C(=O)N(Cc2ccc(OC(F)(F)F)cc2)[C@H]1c1ccc(CO)cc1
z-score [1]: 0.173
z-score [2]: 0.886
z-score [3]: -0.261
z-score [4]: -0.0385
z-score [5]: 0.513
z-score [6]: 1.88
z-score [7]: -0.422 (inactive)
z-score [8]: -0.136
z-score [9]: 0.197
z-score [10]: 0.074 (inactive)
z-score [11]: -0.732
z-score [12]: -1.69 (inactive)
z-score [13]: -1.18 (inactive)
composite z-score [14]: -0.397 (inactive)
z-score [15]: 0.236 (inactive)
z-score [16]: -0.164 (inactive)
z-score [17]: 0.967 (inactive)
z-score [18]: -1.26 (inactive)
z-score [19]: 0.415
composite z-score [20]: -0.156
